Reference: PubChem BioAssay AID1159580 (chemical genetic matrix, 2015)
Hit rate of the full screen: of about 5,500 compounds, about 2,000 (36%) were called active. Roughly 18% stayed inconclusive and do not appear here. Cut-off read from the data, not from the text of the source: active = normalized growth mostly below about 0.91 (no sharp cut-off); inconclusive = no clear call, values can overlap the other calls; inactive = mostly above about 0.92. Some of the results follow.

Assay: chemical genetic growth profiling, strain panel (AID 1159580);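 note: tested at 20 µM; growth read once vehicle control cultures reached saturation at 30 °C; 1 = growth at the plate median or of vehicle wells; lower values mean less growth of the strain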
Details: S. cerevisiae deletion strains, growth OD

Measured: normalized growth

CN(C)CCc1c[nH]c2ccc(C[C@H]3COC(=O)N3)cc12
inactive: locus YAL021C, strain ccr4, active compounds read low 1.02 | locus YAL026C, strain drs2, active compounds read low 1.01 | locus YAL030W, strain snc1, active compounds read low 1.01 | locus YBL061C, strain skt5, active compounds read low 1.01 | locus YBR009C, strain hhf1, active compounds read low 1.01 | locus YBR023C, strain chs3, active compounds read low 1.01 | locus YBR171W, strain sec66, active compounds read low 1.02 | locus YBR231C, strain swc5, active compounds read low 0.993 | locus YBR279W, strain paf1, active compounds read low 1.01 | locus YCL011C, strain gbp2, active compounds read low 1.01 | locus YCL016C, strain dcc1, active compounds read low 1 | locus YCL061C, strain MRC1, active compounds read low 1.01 | locus YCL069W, strain vba3, active compounds read low 1.01 | locus YCR088W, strain abp1, active compounds read low 1.01 | locus YDL005C, strain med2, active compounds read low 1.01 | locus YDL040C, strain nat1, active compounds read low 1.01 | locus YDR001C, strain nth1, active compounds read low 1.01 | locus YDR069C, strain doa4, active compounds read low 1.02 | locus YDR137W, strain rgp1, active compounds read low 0.993 | locus YDR159W, strain sac3, active compounds read low 1.04 | locus YDR195W, strain ref2 0.978 | locus YDR297W, strain sur2, active compounds read low 1.01 | locus YDR334W, strain swr1, active compounds read low 1.02 | locus YDR335W, strain msn5, active compounds read low 1.01 | locus YDR392W, strain spt3, active compounds read low 1.03 | locus YEL003W, strain gim4, active compounds read low 1 | locus YEL037C, strain rad23, active compounds read low 1.01 | locus YEL061C, strain CIN8 (second series), active compounds read low 1.01 | locus YER015W, strain faa2, active compounds read low 1.01 | locus YER016W, strain bim1, active compounds read low 1.01 | locus YER111C, strain swi4, active compounds read low 1.02 | locus YER155C, strain BEM2 (second series), active compounds read low 1.06 | locus YFR010W, strain ubp6, active compounds read low 1.02 | locus YGL167C, strain pmr1, active compounds read low 1.01 | locus YGL173C, strain kem1, active compounds read low 1 | locus YGL227W, strain vid30, active compounds read low 1.01 | locus YGL240W, strain doc1, active compounds read low 1.01 | locus YGL253W, strain hxk2, active compounds read low 0.998 | locus YHR013C, strain ard1, active compounds read low 1 | locus YHR027C, strain rpn1, active compounds read low 1.01 | locus YHR030C, strain SLT2, active compounds read low 1.02 | locus YHR079C, strain IRE1, active compounds read low 0.986 | locus YHR142W, strain chs7, active compounds read low 0.992 | locus YJL092W, strain hpr5, active compounds read low 1.01 | locus YJL095W, strain BCK1 (second series), active compounds read low 1.01 | locus YJL095W, strain BCK1, active compounds read low 1 | locus YJL115W, strain asf1, active compounds read low 1.01 | locus YJL129C, strain trk1, active compounds read low 0.988 | locus YJL154C, strain vps35, active compounds read low 1.01 | locus YJL164C, strain tpk1, active compounds read low 1.02 | locus YJL166W, strain qcr8, active compounds read low 1.01 | locus YJR066W, strain TOR1, active compounds read low 0.966 | locus YKL160W, strain elf1, active compounds read low 1 | locus YKR026C, strain gcn3, active compounds read low 0.992 | locus YKR091W, strain srl3, active compounds read low 0.997 | locus YLL001W, strain dnm1, active compounds read low 1.01 | locus YLL026W, active compounds read low 1.01 | locus YLL041C, strain sdh2, active compounds read low 1.01 | locus YLR027C, strain aat2, active compounds read low 1.01 | locus YLR113W, strain HOG1, active compounds read low 0.972 | locus YLR221C, strain rsa3, active compounds read low 1.02 | locus YLR258W, strain gsy2, active compounds read low 1.01 | locus YLR262C, strain YPT6 (second series), active compounds read low 1.01 | locus YLR320W, strain mms22, active compounds read low 1.01 | locus YLR342W, strain FKS1, active compounds read low 1.01 | locus YLR357W, strain rsc2, active compounds read low 0.973 | locus YLR370C, strain arc18, active compounds read low 1.01 | locus YLR384C, strain iki3, active compounds read low 1 | locus YML120C, strain ndi1, active compounds read low 1.02 | locus YMR058W, strain fet3, active compounds read low 1.01 | locus YMR125W, strain sto1, active compounds read low 1.01 | locus YMR129W, active compounds read low 1.01 | locus YMR205C, strain PFK2, active compounds read low 0.998 | locus YMR231W, strain pep5, active compounds read low 1 | locus YNL071W, strain lat1, active compounds read low 1.01 | locus YNL183C, strain NPR1, active compounds read low 0.978 | locus YNL209W, strain ssb2, active compounds read low 1.01 | locus YNL248C, strain rpa49, active compounds read low 1 | locus YNL322C, strain KRE1 (second series), active compounds read low 1.01 | locus YNR049C, strain mso1, active compounds read low 1.01 | locus YOR001W, strain rrp6, active compounds read low 0.998 | locus YOR070C, strain gyp1, active compounds read low 1.01 | locus YOR080W, strain dia2, active compounds read low 1 | locus YOR083W, strain WHI5, active compounds read low 1 | locus YOR106W, strain vam3, active compounds read low 1 | locus YOR231W, strain MKK1, active compounds read low 0.999 | locus YOR265W, strain rbl2, active compounds read low 1.01 | locus YOR270C, strain vph1, active compounds read low 0.991 | locus YOR290C, strain snf2, active compounds read low 1.01 | locus YPL051W, strain arl3, active compounds read low 1.01 | locus YPL078C, strain atp4, active compounds read low 1 | locus YPL106C, strain sse1, active compounds read low 1.04 | locus YPL240C, strain hsp82, active compounds read low 1.01 | locus YPL256C, strain CLN2, active compounds read low 1.02
